Activity calls are given as the source filed them.

The test system of assay [1] is Plasmodium falciparum Sir2 (PF13_0152, Sir2A). Put plainly: pfSir2 binders on small-molecule microarrays, primary screen, biochemical, small-molecule microarray, 635 nm fluorescence (AID 1098).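 Further: score merges spot fluorescence intensity with its signal-to-noise ratio.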 Particulars: small-molecule microarray binding, fluorescence 635 nm; higher = more signal.
The nature of assay [2]: small-molecule microarray binders of probe aDKK1, primary screen, biochemical, biotinylated probe, 635/667 nm fluorescence (AID 1099).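 Further: score merges 667nm spot fluorescence with signal to noise across triplicate slides.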 The note with it: higher = more signal.
A short description of assay [3]: small-molecule microarray binders of probe aCHRDL2, primary screen, biochemical, biotinylated probe, 635/667 nm fluorescence (AID 1100). The note with it: higher = more signal.
Assay [4] is described as follows: splicing luciferase reporter signal modulators, primary screen, spliceosome inhibition project, cell-based, HEK293, splice +/- reporter (AID 1101).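 Further: HEK293 cells carrying a splicing-competent luciferase reporter gene; test concentration not given here.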 The note with it: luminescence, 24 h, higher = more signal, called active from +8 up or from −8 down.
For assay [5], the target named is Fibroblast growth factor 10 (Homo sapiens) (UniProt O15520). Put plainly: FGF10 binders on small-molecule microarrays, primary screen, biochemical, small-molecule microarray, 635 nm fluorescence (AID 1102). Particulars: FGF10 binding, fluorescence 635 nm, higher = more signal.
Fibroblast growth factor 10 (Homo sapiens), sequence (O15520 whole entry, looked up): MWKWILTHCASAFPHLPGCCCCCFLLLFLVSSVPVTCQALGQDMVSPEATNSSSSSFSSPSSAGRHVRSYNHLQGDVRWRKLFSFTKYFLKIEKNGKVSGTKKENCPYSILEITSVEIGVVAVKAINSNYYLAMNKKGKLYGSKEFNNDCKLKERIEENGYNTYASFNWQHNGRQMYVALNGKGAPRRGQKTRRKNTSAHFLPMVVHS
Assay [6] has as its system glycogen synthase kinase-3 (GSK3A per assay name; protocol says GSK3B). Put plainly: GSK3 binders on small-molecule microarrays, primary screen, biochemical, small-molecule microarray, 635 nm fluorescence, GSK3A (AID 1103). Further: the record names both GSK3A and GSK3B. The note with it: small-molecule microarray binding, fluorescence 635 nm; higher = more signal.
The target in assay [7] is Epidermal growth factor receptor (Homo sapiens) (UniProt P00533). Nature of the assay: EGFR binders on small-molecule microarrays, primary screen, biochemical, small-molecule microarray, 635 nm fluorescence (AID 1104).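 Further: score merges 667 nm emission intensity with spot signal to noise over triplicate slides.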 The note with it: EGFR binding, higher = more signal.
Epidermal growth factor receptor (Homo sapiens), sequence (P00533 whole entry, looked up): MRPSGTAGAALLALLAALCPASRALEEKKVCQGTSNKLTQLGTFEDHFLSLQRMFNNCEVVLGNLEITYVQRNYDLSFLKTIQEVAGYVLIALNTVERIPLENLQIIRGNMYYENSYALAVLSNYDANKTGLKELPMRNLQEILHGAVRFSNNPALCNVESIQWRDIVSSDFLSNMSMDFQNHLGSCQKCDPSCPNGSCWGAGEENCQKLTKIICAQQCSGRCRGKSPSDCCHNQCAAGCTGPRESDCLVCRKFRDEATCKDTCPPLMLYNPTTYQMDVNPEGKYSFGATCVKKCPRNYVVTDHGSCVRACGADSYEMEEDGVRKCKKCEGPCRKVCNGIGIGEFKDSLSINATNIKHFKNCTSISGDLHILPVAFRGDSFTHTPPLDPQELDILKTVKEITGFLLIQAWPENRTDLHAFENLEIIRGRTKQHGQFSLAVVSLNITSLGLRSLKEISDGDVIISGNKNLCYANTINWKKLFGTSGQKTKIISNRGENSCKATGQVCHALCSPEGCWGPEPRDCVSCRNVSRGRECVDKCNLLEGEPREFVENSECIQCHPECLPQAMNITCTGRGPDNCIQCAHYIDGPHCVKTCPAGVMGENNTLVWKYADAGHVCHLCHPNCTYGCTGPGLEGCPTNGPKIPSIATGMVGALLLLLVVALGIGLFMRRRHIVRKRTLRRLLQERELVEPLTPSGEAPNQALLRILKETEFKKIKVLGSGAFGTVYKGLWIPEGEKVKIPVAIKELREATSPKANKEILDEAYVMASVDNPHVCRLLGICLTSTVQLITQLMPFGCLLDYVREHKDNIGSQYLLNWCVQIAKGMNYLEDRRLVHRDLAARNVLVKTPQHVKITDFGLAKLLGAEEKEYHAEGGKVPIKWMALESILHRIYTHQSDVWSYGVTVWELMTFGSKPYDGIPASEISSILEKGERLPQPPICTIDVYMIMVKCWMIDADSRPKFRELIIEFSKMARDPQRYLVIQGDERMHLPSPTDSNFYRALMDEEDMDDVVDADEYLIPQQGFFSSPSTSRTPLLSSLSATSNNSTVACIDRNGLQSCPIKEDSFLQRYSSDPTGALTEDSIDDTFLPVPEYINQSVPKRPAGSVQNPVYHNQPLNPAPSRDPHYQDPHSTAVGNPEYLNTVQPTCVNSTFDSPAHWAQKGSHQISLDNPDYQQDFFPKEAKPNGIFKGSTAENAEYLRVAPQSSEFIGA
Assay [8] addresses Follistatin-related protein 3 (Homo sapiens) (UniProt O95633). Put plainly: FSTL3 binders on small-molecule microarrays, primary screen, biochemical, small-molecule microarray, 635 nm fluorescence (AID 1105).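 Further: score merges emission near 667 nm and signal to noise per printed spot across three slides.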 The note with it: FSTL3 binding, higher = more signal.
Assay [9] deals with Dickkopf-related protein 1 (Homo sapiens) (UniProt O94907). Nature of the assay: DKK1 binders on small-molecule microarrays, primary screen, biochemical, small-molecule microarray, 635 nm fluorescence scan (AID 1106).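 Further: score merges emission near 667 nm with signal to noise over three replicate slides.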 The note with it: DKK1 binding, higher = more signal.
Dickkopf-related protein 1 (Homo sapiens), sequence (O94907 whole entry, looked up): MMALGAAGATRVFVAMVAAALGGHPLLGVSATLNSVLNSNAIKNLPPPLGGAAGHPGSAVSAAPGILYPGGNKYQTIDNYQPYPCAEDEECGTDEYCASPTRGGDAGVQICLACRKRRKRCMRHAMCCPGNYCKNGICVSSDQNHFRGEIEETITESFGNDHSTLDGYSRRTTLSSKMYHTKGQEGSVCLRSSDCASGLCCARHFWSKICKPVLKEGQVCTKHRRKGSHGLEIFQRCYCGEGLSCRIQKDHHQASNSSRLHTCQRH
The subject of assay [10] is Inhibin beta A chain (activin A). Put plainly: INHBA (activin A) binders on microarrays, primary screen, biochemical, small-molecule microarray, 635 nm fluorescence scan (AID 1107).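 Further: mouse activin A protein probed at 4.33 µg/mL on printed slides; score merges bound-protein fluorescence near 667 nm with spot signal-to-noise.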 Particulars: small-molecule microarray binding, higher = more signal.
The subject of assay [11] is Human papillomavirus type 1a protein E7 (residues 44-93). Put plainly: HPV1a E7 fragment binders on microarrays, primary screen, biochemical, small-molecule microarray, residues 44-93, 635 nm fluorescence (AID 1108).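 Further: E7 fragment applied at 1 µg/mL in TBST for 1 h at 4 C; score combines spot fluorescence with its signal to noise ratio.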 Particulars: small-molecule microarray binding, fluorescence 635 nm; higher = more signal.
Assay [12] can be described thus: modulators of HCV replicon luciferase signal, primary screen, HCV replication inhibitor project, Huh7 cells, luciferase reporter (AID 1109).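 Further: huh7 hepatoma cells harbouring a luciferase neomycin HCV replicon reporter; luciferase luminescence as measure of HCV replicon replication; test concentration not given here.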 Particulars: 48 h, higher = more signal. Background: In antiviral work, replicon cells carry a viral genome segment that copies itself.
Assay [13] concerns the target Left-right determination factor 2 (Homo sapiens) (UniProt O00292). Put plainly: LEFTY2 binders on small-molecule microarrays, primary screen, biochemical, small-molecule microarray, 635 nm fluorescence scan (AID 1110). Particulars: LEFTY2 binding, higher = more signal.
The target of assay [14] is Calmodulin-1 (Homo sapiens) (UniProt P0DP23). Nature of the assay: CALM1 binders on microarrays, EGTA buffer, profiling panel, biochemical, small-molecule microarray, Cy5-labelled CALM1 (AID 1111).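 Further: labelled calmodulin applied in Tris saline Tween buffer holding calcium plus EGTA and DTT.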 Particulars: Cy5-CALM1 binding fluorescence, higher = more signal.
The target is the same in assay [15]. Put plainly: calcium-bound CALM1 binders on microarrays, profiling panel, artefact control for SMM control-protein annotation, biochemical, small-molecule microarray, Cy5-labelled CALM1, plus calcium (AID 1112).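 Further: score merges spot fluorescence with signal to noise from triplicate slides.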 The note with it: Cy5-CALM1 binding fluorescence, higher = more signal.
Assay [16] in a line: small-molecule microarray binders of probe aWnt5a, primary screen, biochemical, biotinylated probe, 635/667 nm fluorescence (AID 1113).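 Further: score merges 667 nm fluorescence intensity with signal-to-noise per printed feature.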 The note with it: higher = more signal.
Assay [17] in a line: small-molecule microarray binders of probe aShh, primary screen, biochemical, biotinylated probe, 635/667 nm fluorescence (AID 1114).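 Further: probe is biotin-labelled aShh protein from a stem cell growth factor screen; measures binding of labelled protein to compounds printed on the slide; score merges feature fluorescence at 667 nm with signal-to-noise.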 The note with it: higher = more signal.
Assay [18] is described as follows: small-molecule microarray binders of probe aNog, primary screen, biochemical, biotinylated probe, 635/667 nm fluorescence (AID 1115).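 Further: probe is biotinylated aNog protein used at 0.15 µg/mL for 1 h at 4 C; z-score combines 667 nm fluorescence of each spot with its signal to noise.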 The note with it: higher = more signal.
The target of assay [19] is Torsin-1A-interacting protein 1 (Homo sapiens) (UniProt Q5JTV8). Nature of the assay: LAP1 binders from COS7 cell lysate, primary screen, small-molecule microarray, 635/667 nm fluorescence (AID 1116). The note with it: COS7-hLAP1 lysate binding, 635 nm fluorescence, higher = more signal.
Torsin-1A-interacting protein 1 (Homo sapiens), sequence (Q5JTV8 whole entry, looked up): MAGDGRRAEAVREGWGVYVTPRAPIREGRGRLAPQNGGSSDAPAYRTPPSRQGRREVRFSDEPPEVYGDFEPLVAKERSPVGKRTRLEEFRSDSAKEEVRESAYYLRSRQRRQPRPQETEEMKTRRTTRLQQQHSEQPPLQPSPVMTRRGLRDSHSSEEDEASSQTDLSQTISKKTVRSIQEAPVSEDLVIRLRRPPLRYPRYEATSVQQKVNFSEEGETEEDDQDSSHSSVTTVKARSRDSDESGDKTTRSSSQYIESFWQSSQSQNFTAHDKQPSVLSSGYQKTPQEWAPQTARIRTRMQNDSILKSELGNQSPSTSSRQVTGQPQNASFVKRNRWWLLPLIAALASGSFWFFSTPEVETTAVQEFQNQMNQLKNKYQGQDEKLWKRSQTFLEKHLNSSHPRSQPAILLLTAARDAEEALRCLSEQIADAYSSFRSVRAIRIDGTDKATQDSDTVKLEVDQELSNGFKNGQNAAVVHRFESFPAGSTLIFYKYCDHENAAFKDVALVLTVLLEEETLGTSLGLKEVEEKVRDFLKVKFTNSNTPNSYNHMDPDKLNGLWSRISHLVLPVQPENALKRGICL
For assay [20], the target named is Alpha-bungarotoxin (Bungarus multicinctus) (UniProt P60615). Put plainly: alpha-bungarotoxin binders on microarray, profiling panel, artefact control for SMM control protein annotation, biochemical, small-molecule microarray, Alexa647 label, 635/667 nm fluorescence (AID 1117). Particulars: alpha-BTX-A647 binding fluorescence, higher = more signal.
Alpha-bungarotoxin (Bungarus multicinctus), sequence (P60615 whole entry, looked up): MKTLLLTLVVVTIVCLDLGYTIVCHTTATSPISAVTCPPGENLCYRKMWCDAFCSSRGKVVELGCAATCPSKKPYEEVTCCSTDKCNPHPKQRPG

Follistatin-related protein 3 (Homo sapiens), sequence (O95633 whole entry, looked up): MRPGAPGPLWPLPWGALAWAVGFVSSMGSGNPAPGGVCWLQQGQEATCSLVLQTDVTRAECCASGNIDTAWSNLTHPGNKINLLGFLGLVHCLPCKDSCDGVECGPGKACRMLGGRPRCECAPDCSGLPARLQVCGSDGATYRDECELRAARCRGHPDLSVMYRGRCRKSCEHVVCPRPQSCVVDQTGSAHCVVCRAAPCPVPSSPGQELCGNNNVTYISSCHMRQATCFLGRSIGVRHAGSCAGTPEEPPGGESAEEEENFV
Left-right determination factor 2 (Homo sapiens), sequence (O00292 whole entry, looked up): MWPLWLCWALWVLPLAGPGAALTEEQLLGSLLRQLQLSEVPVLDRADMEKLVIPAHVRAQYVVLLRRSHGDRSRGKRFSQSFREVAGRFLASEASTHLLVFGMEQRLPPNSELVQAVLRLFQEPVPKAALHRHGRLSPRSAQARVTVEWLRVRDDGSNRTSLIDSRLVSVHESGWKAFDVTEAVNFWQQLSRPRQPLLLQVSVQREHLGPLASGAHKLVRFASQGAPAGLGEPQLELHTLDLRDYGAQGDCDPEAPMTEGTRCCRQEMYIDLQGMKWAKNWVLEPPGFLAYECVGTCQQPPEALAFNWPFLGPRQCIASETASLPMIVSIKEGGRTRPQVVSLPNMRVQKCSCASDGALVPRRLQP

Consider `COC(=O)[C@@]1(Cc2ccccc2)[C@H]2c3cc(C(=O)N4CCCC4)n(Cc4ccc(OC)c(OC)c4)c3C[C@H]2CN1C(=O)c1ccccc1`, for which the composite z-score was 0.491 in [1]; 1.14 in assay [2]; 1.2 in assay [3]; 0.971 in [5]; 1.06 in [6]; 0.122 in [7]. Besides, the composite z-score in assay [8] is 0.985; in assay [9], -0.823; in [10], 0.763; in [11] it was 1.44; in [13], -0.737; in assay [14] it was 1.39. For the same molecule, the composite z-score in assay [15] was found to be 0.852; in [16] it was 0.421; in [17] it was 0.853; in [18], 1.85; in [19] it was 1.38; in assay [20], 0.315. In addition, the z-score in [4] is -2.9 (inactive); in assay [12] it was -2.27.

Take `CC1CC/C=C\[C@H]2OC34C=CCN(c5ccc6ccccc6c5)C(=O)[C@H]3N(C(C)CO)C(=O)[C@@H]4C2C(=O)O1` (stereo not given in full): the composite z-score in [1] is 1.38; in [2] it was -0.087; in [3], 0.404; in assay [5] it was -0.83; in [6], -1.36; in assay [7], -0.975. The composite z-score is -1.04 in [8]; -0.591 in [9]; 0.265 in assay [10]; -1.11 in [11]; -0.82 in [13]; -0.69 in assay [14]. Further, the composite z-score in assay [15] was -0.607; in assay [16], -0.146; in [17], -0.291; in [18], -0.21; in [19] it was -0.26; in [20], -0.758. The results for the z-score in assay [4] and in assay [12] were 0.0493 (inactive) and -0.942, respectively.

In the case of `O=C1C2C=CC(C(O)c3c(F)cccc3Cl)N(Nc3ccc([N+](=O)[O-])cc3)C2C(=O)N1c1ccccc1` (stereo not given), the composite z-score in [1] was 0.77; in assay [2] it was -0.124; in assay [3] it was -0.0918; in [5] it was 1.2; in assay [6] it was 1.27; in assay [7] it was 0.518. In addition, the composite z-score in assay [8] was 1.45; in assay [9] it was 0.875; in [10], 0.191; in assay [11], 1.41; in assay [13], 0.563; in assay [14], 2.16. Also, the composite z-score is 0.132 in assay [15]; -0.0222 in assay [16]; 0.23 in assay [17]; 0.803 in assay [18]; 1.6 in assay [19]; 0.676 in [20]. The values for the z-score in [4] and in assay [12] were -0.108 (inactive) and 0.128, respectively.

On to `CCOC(=O)C[C@H]1[C@H](OC(=O)Cc2ccc3c(c2)OCO3)[C@@H](NC(=O)Cc2ccc(OC)cc2)c2cc(OCCCO)ccc2N1C(=O)Cc1ccc(OC)cc1`, for which the composite z-score in assay [1] is 0.132; in assay [2], -0.0514; in assay [3], -0.178; in [5], 0.205; in [6] it was 0.157; in assay [7], -0.141. The composite z-score in assay [8] is 0.0597; in assay [9], -0.141; in assay [10], 0.177; in assay [11], 0.221; in [13], -0.261; in assay [14], 0.824. Further, the composite z-score is 0.0314 in assay [15]; -0.147 in assay [16]; -0.14 in assay [17]; 0.118 in assay [18]; 0.664 in assay [19]; -0.105 in assay [20]. Besides, the figures for the z-score in [4] and in [12] were -2.07 (inactive) and -1.05, respectively.

Consider `CC[C@@H]1C=C(C(=O)O)[C@H](c2ccc(OC)cc2)N1S(=O)(=O)c1ccc(C)cc1`, for which the composite z-score is 1.05 in assay [1]; -0.0814 in assay [2]; 0.118 in assay [3]; -0.0657 in assay [5]; -1.06 in assay [6]; -0.675 in [7]. Further, the composite z-score in [8] is 0.0479; in assay [9], -0.188; in assay [10], 0.615; in [11], -0.875; in [13], -0.495; in assay [14] it was 0.15. Moreover, the composite z-score in assay [15] was 0.0583; in assay [16], -0.154; in assay [17], -0.221; in assay [18], -0.209; in assay [19], 0.076; in [20], 0.0708. The z-score was 0.603 (inactive) in [4] and -0.619 in [12].

Regarding `Cc1ccc(N2C(=O)c3ccccc3[C@](C)(C(=O)NCCCN(C)C)[C@@H]2c2ccc(CO)cc2)nc1`, the composite z-score in [1] is 0.485; in assay [2], -0.0971; in assay [3], 0.451; in assay [5], -0.47; in assay [6], -1.21; in assay [7], -1.1. Further, the composite z-score in assay [8] is -0.444; in [9], -0.599; in assay [10], 0.573; in [11], 0.571; in assay [13], -1.05; in [14] it was -0.213. For the same molecule, the composite z-score in [15] was -0.338; in [16], -0.148; in assay [17], -0.138; in assay [18], -0.348; in assay [19], -0.312; in assay [20], 0.149. The z-score is 0.055 (inactive) in assay [4] and -0.199 in [12].

The record behind these values is PubChem BioAssay.
